The values below come from PubChem BioAssay AID651813 (National Center for Advancing Translational Sciences (NCATS), 2012).

In all, about 2,100 compounds went through this assay and about 1,100 (52%) were called active. Not shown: some 27% with an inconclusive outcome. Calls come from the whole dose curve; as a rule, active = well fitted inhibition curve with a large enough effect; inconclusive = small, poorly fitted or top-dose-only effect; inactive = no such curve, though single readings can be large or run the other way. The set was probably picked from earlier hits. Some of the results follow.
Potency is the fitted concentration of half-maximal effect.

The target of this experiment is DNA dC->dU-editing enzyme APOBEC-3G (Homo sapiens) (UniProt Q9HC16). The experiment can be described thus: qHTS for inhibitors of Vif-A3G interactions: Cherry picks counterscreen.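 For max response: max response given as percent of control signal.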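 Note: hits raise yellow fluorescence by blocking Vif-driven A3G-eYFP degradation; nearly all actives have a fitted effect of over 70% in size.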 Particulars: HeLa A3G-eYFP + Vif (tagged APOBEC3G with the HIV-1 protein that degrades it), eYFP fluorescence, 24 h. An excerpt: The recent discovery and characterization of host restriction factors, which provide a potent defense to invading retroviruses, has provided new targets for antiviral drug development. APOBEC3G (A3G) and APOBEC3F (A3F) are potent cytidine deaminases that block HIV-1 replication; HIV-1 expresses the Vif protein, which counteracts A3G and A3F by binding to them and inducing their proteasomal degradation. The Vif-A3G and Vif-A3F interactions provide two potential targets for development of small molecules which can interfere with the ability of Vif to degrade A3G or A3F. […] To identify inhibitors that can interfere with Vif mediated degradation of A3G and A3F, we have developed Hela cell lines that stably express A3G or A3F tagged with eYFP at the C-terminal end (A3G-eYFP or A3F-eYFP, respectively) and Vif. In the absence of an inhibitor, Vif induces degradation of A3G-eYFP and A3F-eYFP, and the cells are not fluorescent. In the presence of an inhibitor, it is expected that Vif will be unable to degrade A3G-eYFP and/or A3F-eYFP, resulting in an increase in yellow fluorescence. In this counterscreen assay, Vif A3G was screened against the cherry picks ordered from the MLSMR. NIH Chemical Genomics Center [NCGC] NIH Molecular Libraries Probe Centers Network [MLPCN] MLPCN Grant: MH093245 Assay Submitter (PI): Vinay Pathak, National Cancer Institute
Sequence of DNA dC->dU-editing enzyme APOBEC-3G (Homo sapiens) (Q9HC16 whole entry, looked up): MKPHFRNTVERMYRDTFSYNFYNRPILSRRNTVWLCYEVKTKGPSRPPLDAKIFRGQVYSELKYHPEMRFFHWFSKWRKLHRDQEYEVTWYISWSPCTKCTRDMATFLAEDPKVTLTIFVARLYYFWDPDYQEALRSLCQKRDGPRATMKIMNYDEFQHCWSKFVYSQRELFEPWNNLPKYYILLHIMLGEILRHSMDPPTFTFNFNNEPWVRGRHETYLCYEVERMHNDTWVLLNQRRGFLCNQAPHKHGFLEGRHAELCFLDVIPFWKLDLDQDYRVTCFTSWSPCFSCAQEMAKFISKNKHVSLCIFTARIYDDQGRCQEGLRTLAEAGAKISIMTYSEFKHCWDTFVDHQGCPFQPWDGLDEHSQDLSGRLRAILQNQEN
A3G-Vif cells were harvested from T225 flask and resuspended in phenol free OPTI-MEM medium with 5% FBS. Then 5 uL of 140,000 cells/mL resuspended cells was dispensed into each well of low base Aurora COC 1,536-well plates (black walled, clear bottom) using a Multidrop Combi dispenser. After overnight culture at 37 deg C with 5% CO2, a total of 23 nL of compounds at 5 selected concentrations from the NPC or positive control (2 mM stock of MG132) in DMSO was transferred to each well of the assay plate using a pintool (Kalypsys, San Diego, CA), and the plates were further incubated at 37 deg C with 5% CO2 for 24 hours. After that, the plates were measured on Acumen Explorer (TTP Lab Tech). The fluorescence was detected by 488 nm/Ex and […].
In general terms: In qHTS, concentration-response curves come from the screen itself.
`Nc1c(C(=O)Nc2ccc(F)cc2)sc2nc(-c3cccs3)cc(C(F)(F)F)c12`: the Potency was 0.82 µM (active).

Take `Cc1nc2ccc(NC(=O)c3cc(S(=O)(=O)N(C)c4ccccc4)ccc3Cl)cc2s1`: the Potency is 16.4 µM (active). Turning to `CCOC(=O)c1c(-c2ccc(OC)cc2)csc1/N=C/C1C(=O)CCCC1=O`, the max response is -18.7% (inactive). Regarding `O=S(=O)(Nc1nc2ccccc2nc1N1CCN(c2ccccn2)CC1)c1ccc(Cl)cc1`, the Potency was 16.4 µM (active). On to `Cc1ccc2c(c1C)NC(=O)CC(c1ccccc1O)=N2`, for which the max response is -6.13% (inactive).

In the case of `O=C1NC(c2ccc(Br)cc2)Nc2ccccc21` (configuration not stated), the Potency is 17.7 µM (active). Regarding `COc1ccc2c(Cl)c(C(=O)N/N=C3\CCCC(=O)C3)sc2c1`, the Potency was 12.5 µM (active).

`N#C/C(=C\c1ccc(N2CCOCC2)o1)C(=O)NCCc1ccccc1`: the Potency is 3.26 µM (active). Still for that read-out and setting: the figure for `CCSc1ncc(Cl)c(C(=O)N2CCN(c3ccccc3OC)CC2)n1` is 4.61 µM (active).

For `Cc1ccc2c(/C=C/c3c[nH]c4ccccc34)ccnc2c1C`, the Potency was 5.8 µM (active). In the case of `COc1ccccc1-c1nnc2sc(-c3cc4ccccc4o3)nn12`, the Potency is 1.98 µM (active). In the case of `CC(=O)c1ccc2cccc3c2c1N=CN3C`, the Potency is 12.5 µM (active). `CCOC(=O)Cc1csc(NC(=O)c2sc3nc4c(C)cc(C)cc4cc3c2N)n1`: the Potency was 20.6 µM (active). On the same count and under the same terms, the value for `Nc1nonc1-c1nc2ccccc2n1Cc1ccc(F)cc1` was 12.5 µM (active); that for `O=C(/C=C/c1ccco1)NC(=S)Nc1cccc(-c2nc3ccccc3o2)c1` was 4.98 µM (active); that for `COc1ccc2c(C)cc(SCC(=O)N(C)C3CCS(=O)(=O)C3)nc2c1` (configuration not stated) was 20.6 µM (active). For the molecule `Cc1ccccc1OCC(=O)NNC(=O)Nc1ccc(Cl)cc1`, the Potency is 6.27 µM (active). Consider `O=C(O)c1ccccc1N/N=C/c1c(Sc2nnnn2-c2ccccc2)nc2ccccn2c1=O`, for which the Potency is 4.44 µM (active). In the case of `C(=Cc1c[nH]c2ccccc12)c1nccc2ccccc12`, the Potency was 20.6 µM (active). For `O=C(Cc1n[nH]c(=O)c2ccccc12)OCC(=O)c1ccc2c(c1)OCCO2`, the Potency was 2.8 µM (active). On to `c1ccc(N=NC2=NN(c3ccccc3)CS2)cc1`, for which the max response is 20.9% (inactive). For `CCCCOc1ccc(/C=C/C2=CC(C)(C)NC(=S)N2)cc1OCC`, the max response was -1.97% (inactive). Regarding `O=C1/C(=C/c2ccc(O)cc2)SC(=S)N1Cc1cccnc1`, the max response is -0.458% (inactive). Regarding `CCCCN1C(=O)/C(=C2/Sc3ccccc3N2C)S/C1=N\c1ncn[nH]1`, the Potency is 20.6 µM (active). Turning to `O=C(Nc1cc(=O)[nH]c(=O)[nH]1)c1cc(Cl)ccc1Cl`, the Potency was 3.14 µM (active). `COc1ccccc1-c1cc(-c2ccccc2)nc(SC(C(N)=O)c2ccccc2)c1C#N` (configuration not stated): the max response was -23.2% (inactive). With `Cc1nnc(NC(=O)CSc2nc(C(C)C)nc3ccccc23)s1`, the Potency is 6.27 µM (active). As to `Oc1ccc(-c2nc(-c3ccc(O)c(O)c3)cs2)cc1`, the Potency is 0.994 µM (active). Take `COc1ccc(N=Cc2oc3ccc4ccccc4c3c2O)cc1`: the Potency is 18.4 µM (active). Turning to `O=C(Nc1cc(Cl)cc2c1-c1ccc(Cl)cc1C2O)C(Cl)Cl` (configuration not stated), the max response is -14.6% (inactive).

For the molecule `CCCCNc1c(-c2ccc(SC3CCCCC3)cc2)nc2cnccn12`, the Potency is 2.23 µM (active). In the case of `N#C/C(=C\c1ccc(-c2ccc(C(=O)O)cc2)o1)c1nc2ccccc2[nH]1`, the Potency is 4.61 µM (active). With `Cc1cccc(C)c1NC(=S)NC(C)CCc1ccccc1` (configuration not stated), the max response is -1.19% (inactive). With `Cc1cc(C)nc(NC(=S)Nc2cccc(Cl)c2Cl)c1`, the max response is 1.24% (inactive). For `CSc1nc2ccccc2cc1/C=C(\C#N)c1cccc(C)c1`, the Potency was 12.5 µM (active). Take `CCCOc1ccc2cc(C(=O)NCc3ccccc3)c(=O)oc2c1`: the max response is -5.24% (inactive). Take `CCOc1ccc(C(=O)COC(=O)Cc2n[nH]c(=O)c3ccccc23)cc1`: the Potency is 15.8 µM (active). Still for that read-out and setting: the figure for `N#C/C(=C/c1ccc(N2CCOCC2)o1)C(=O)NC1CCCCC1` is 16.4 µM (active). For `Cc1sc2ncnc(SCC(=O)NC(C)(C)C)c2c1C`, the max response was -17.9% (inactive). For the molecule `Cc1ccc(C)c(C2NC(=O)c3ccccc3N2)c1` (configuration not stated), the Potency is 7.9 µM (active).

Regarding `Nc1c(C(=O)c2ccccc2)sc2nsc(SCCN3CCOCC3)c12`, the Potency was 4.61 µM (active). Regarding `NC(=O)c1ccccc1NC(=S)NC(=O)CCc1ccccc1`, the Potency was 5.59 µM (active). For the molecule `O=C1[C@@H]2[C@@H](CN3CN(c4ccccc4)N=C(c4ccccc4)[C@@]23c2ccccc2)C(=O)N1c1ccccc1`, the max response was 3.63% (inactive). With `COc1cccc(C2=CC(c3ccccc3)n3nnnc3N2)c1` (configuration not stated), the Potency was 8.86 µM (active).

With `CCC(C)[C@H](NC(=O)N1CC(=O)Nc2ccccc21)C(=O)Nc1ccccc1C` (some centres not stated), the Potency was 9.94 µM (active). As for `Cc1ccc(CNC(=O)Cn2cc(C(=O)c3ccc(Cl)cc3)c(=O)c3ccc(C)nc32)cc1`, the max response is -25% (inactive).

As to `CCn1c(SCC(=O)c2c[nH]c3ccccc23)nnc1-c1cccs1`, the Potency is 18.4 µM (active).
